Compounds with a hit are over-represented: about 4% of the library has one in this group of screens.
HIF-2a block: HIF-2a reporter inhibitors, primary screen, luminescence, 786-0 RCC cells. 786-0 RCC cells HIF-2a reporter, luciferase luminescence, overnight. inhibition, % at 18.8 µM. 360,000 tested, 0.72% active;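 active = inhibition of the luminescence signal of 40% or more relative to plate controls, in a single-dose primary screen at 18.75 µM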
CF NFkB block: inhibitors of PAF-induced NF-kB signaling, primary screen, cell-based, GFP fluorescence, uHTS | 360,000 tested, 0.86% active | inhibition, % at 5 µM | KKLEB NF-kB-GFP reporter, GFP fluorescence overnight;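 active = at least 50% inhibition at 5 µM, scaled per plate between neutral and stimulator controls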;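 note: PAF is a Pseudomonas aeruginosa culture filtrate used as stimulus; plate controls were PAF-stimulated DMSO wells for no effect and unstimulated DMSO wells for full effect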
Peg3 prom inh: Peg3 promoter-driven luciferase inhibitors, primary screen, cell-based, HeLa, luciferase luminescence; inhibition, % at 20 µM; 360,000 tested, 1.7% active; HeLa PEG-Prom luciferase reporter, overnight;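 active = inhibition of at least 50% at 20 µM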
KKLEB cytotox: cytotoxicity in KKLEB CF airway cells, primary screen, cytotoxicity control for CF NF-kB inhibitor project, cell-based, uHTS, fluorescence assay plates. activity change (cytotoxicity), % at 5 µM. 360,000 tested, 0.36% active. KKLEB CF airway cells viability, ATPlite luminescence, overnight; hits give low values; cells stimulated with P. aeruginosa culture filtrate;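 active = corrected activity change at or below -50% at 5 µM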
TWEAK-Fn14 inh: inhibitors of TWEAK-Fn14 signaling, primary screen, luciferase reporter cells, uHTS | TWEAK-stimulated Fn14 reporter cells, luciferase luminescence, 8 h | inhibition, % at 10 µM | 360,000 tested, 2% active | AID 1159606, 2016; in the data active = inhibition above about 50%
TROY signal inh: inhibitors of TROY-driven NF-kB signaling, primary screen, Q293 LMP1-TROYcd cells, NF-kB luciferase, uHTS | 360,000 tested, 0.98% active | Q293 LMP1-TROYcd NF-kB luciferase reporter, 4 h | AID 1347056, 2019 | inhibition, % at 10 µM;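 active = compounds whose plate-normalised and pattern-corrected inhibition of the luciferase reporter signal at the single screening dose is 50% or more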
Starred values were filed as active, the others as inactive; / = no result shown.

SMILES	HIF-2a block	CF NFkB block	Peg3 prom inh	KKLEB cytotox	TWEAK-Fn14 inh	TROY signal inh
Cc1c(Cl)ccc2c(C(=O)NCCN3CCCCC3)cc(-c3ccccn3)nc12	-6	3	68*	-4	-43	9
O=C(NCc1ccc2c(c1)OCO2)C(=O)NCC1OCCCN1S(=O)(=O)c1ccccc1 (centres undefined)	-3	-36	-2	-10	9	-3
COc1ccccc1NC1=C(N2CCCCC2)C(=O)c2ccccc2C1=O	-18	0	64*	-6	67*	58*
COc1ccccc1NC(=O)C1CCCN1S(=O)(=O)c1cccc2nsnc12 (centres undefined)	10	19	7	-3	-1	-11
O=C(NCCCN1CCCC1=O)C1CCN(S(=O)(=O)c2c(Cl)cccc2Cl)CC1	1	-25	12	10	1	-7
O[C@H]1CN(CC2CCCCC2)[C@@H](c2ccc(Cl)cc2)C[C@@H]1n1cc(-c2ccc(F)cc2)nn1	-12	33	35	-1	50*	10
CC1(c2nc3ccccc3[nH]2)c2ccccc2C(=O)N1Cc1ccccn1 (centres undefined)	9	/	/	/	3	7
Cc1ccc(S(=O)(=O)Cc2cc(F)c([N+](=O)[O-])cc2[N+](=O)[O-])cc1	15	-2	117*	4	13	-18
CCn1c(SCC(=O)c2cc(C)n(CC3CCCO3)c2C)nc2ccccc21 (centres undefined)	-69	-4	-138	2	-5	6
CC(C)C[C@@H](CN1CCC[C@H]1CN1C(=O)C(=O)NC[C@@H]1Cc1ccc(O)cc1)N1C[C@H](Cc2ccc(O)cc2)N(CC2CCCCCC2)C(=O)C1=O	-9	/	/	/	5	-4
O=c1cc(-c2ccccc2Cl)oc2c(NS(=O)(=O)c3cc(Cl)cc(Cl)c3O)ccc(O)c12	0	44	43	-15	65*	68*
Cc1cc(=O)oc2c3c(cc(OCC(=O)N[C@@H](C)C(=O)O)c12)OC(C)(C)CC3	11	4	12	10	76*	-16
N/C(=N\OC(=O)/C=C/c1ccccc1Cl)c1cccnc1	-343	-2	-343	-9	-3	-67
CCS(=O)(=O)c1ccc(N=Nc2ccc(O)c3ncccc23)c(OC)c1	12	45	48	-27	65*	39
CCOC(=O)C1=C(COC(=O)CCOc2ccc(OC)cc2)NC(=O)NC1C (centres undefined)	1	4	5	-2	3	15
O=C(CNC(=O)c1ccccc1F)N/N=C/c1ccc2c(c1)OCO2	-199	-9	-152	-5	-10	-39
Cc1ccc(S(=O)(=O)CCC(=O)c2cccc([N+](=O)[O-])c2)cc1	37	0	110*	5	4	-4
CCCC(=O)N1CCC1(C)C(=O)NS(=O)(=O)c1cccc(C)c1 (centres undefined)	-1	15	2	-9	9	1
O=C(NCCCN1CCOCC1)C(=O)N/N=C/c1c(Cl)cccc1Cl	23	4	16	4	17	-18
Cc1cccc(-n2ncc3c(N4CCCc5ccccc54)ncnc32)c1	-290	8	-254	-28	-10	-1
O=C1c2cccc3c([N+](=O)[O-])ccc(c23)C(=O)N1CCc1ccccn1	-44	-11	92*	13	-41	1
O=C(CCC(=O)N1CCOc2ccc(Cl)cc21)NCCCN1CCC(Cc2ccccc2)CC1	-11	35	75*	-21	-10	-3
CC[C@H](C)Cc1cn([C@@H](CCCCNC(=O)OC(C)(C)C)C(=O)NCCCCCCCCCCC(=O)N2CCN(C(=O)OC(C)(C)C)CC2)nn1	1	0	26	-7	59*	39
Cc1cnc(C)c(Nc2nc(C(N)CCc3ccccc3)cs2)n1 (centres undefined)	9	8	-3	-9	19	-15
Cn1c(=O)c2c(nc(C(O)c3ccccc3)n2C)n(C)c1=O (centres undefined)	9	0	7	-3	17	-1
SMILES	HIF-2a block	CF NFkB block	Peg3 prom inh	KKLEB cytotox	TWEAK-Fn14 inh	TROY signal inh
COc1cc(C(=O)Oc2cc(N)n(S(=O)(=O)c3ccc(F)cc3)n2)cc(OC)c1OC	7	17	12	-15	24	32
CSCCOC(=O)C1=C(C)NC(=O)NC1c1ccc2c(c1)OCO2 (centres undefined)	19	-10	13	6	-6	8
CCN(CC)CCCNC1=C(Cl)C(=O)c2ccccc2C1=O	84*	65*	18	-2	20	27
COc1ccccc1NC(=O)Nc1ccccc1N1CCOCC1	-40	-7	4	7	61*	12
COc1cc(Cl)ccc1NC(=S)N(CCN(C)C)C(C)c1ccncc1 (centres undefined)	17	16	14	-3	-1	-6
CCn1c(CC(=O)Nc2ccccc2)nnc1SCC(=O)Nc1nnc(C)s1	12	14	-2	-16	26	4
NC(=O)C1CCN(c2ncnc3c2c(-c2ccccc2)cn3-c2ccccc2)CC1	22	17	61*	-3	6	-15
O=C(O)c1ccccc1N/N=C\c1ccnc2ccccc12	17	2	-8	-6	90*	48
CCCCCCCC/C=C\CCCCCCCC(=O)O	-2	14	2	7	-11	7
CCc1ccc(/C=C2\SC(=S)N(CCC(=O)Nc3cc(C)on3)C2=O)cc1	82*	-5	-1	0	70*	53*
O=C(O)c1ccc(N/N=C/c2ccc(-c3ccccc3Cl)o2)cc1	-130	33	-81	8	51*	14
CS(=O)(=O)c1ccc(Sc2nc3ccccc3s2)c([N+](=O)[O-])c1	4	54*	41	-45	99*	38
Cc1ccc(NC(=O)C(C)N2C(=O)c3ccccc3C2=O)cc1S(=O)(=O)N1CCOCC1 (centres undefined)	10	17	-11	3	17	64*
N#Cc1ccc(-c2ccc(Cl)cc2)nc1SCC(=O)c1cccc(Cl)c1	16	9	86*	-17	-51	2
Cc1ccn(CC(=O)N2CCCC(N3CCN(c4cccc(C(F)(F)F)c4)CC3)C2)n1 (centres undefined)	1	-2	6	14	0	-8
COc1ccc(S(=O)(=O)N2c3ccccc3NC(=O)CC2C)cc1 (centres undefined)	12	0	5	12	1	3
COc1ccc(C(=O)Nc2nnc(SCC(=O)Nc3ccc(NC(C)=O)cc3)s2)c(OC)c1	-205	16	-262	-23	11	25

Bioassay records deposited in PubChem by Sanford-Burnham Center for Chemical Genomics.
